From PubChem BioAssay
In the library only some 14% were active in any assay of this set; here they are far more common.
HCMV inh = human cytomegalovirus inhibition; HFF cells, HCMV-luciferase reporter, 72 h; hits give low values; activity change, negative = inhibition, % at 57.5 µM; AID 1259415; 4.5% of 410,000 active; in the data active means activity change below about -60%; inconclusive means no clear call, values can overlap the other calls; inactive means above about -39%
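Two-dose cell screen: HFF monolayers treated with compounds and infected with luciferase-expressing HCMV at 1 PFU/cell, 72 h at 37C, then lysed for luciferase measurement.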
LASV entry inh = blocks Lassa virus binding to or entry into cells. Lassa virus pseudotype entry inhibition, cell reporter. Potency, µM (top dose mostly 37.9 µM), inactives show at the top dose activity change, negative = inhibition, hits mostly inhibitors. 1.2% of 300,000 active; calls by dose curve; tested in HEK293 cells; further: potency means the concentration at half of the fitted maximal effect; nearly all actives have a fitted effect of over 50% in size
Pf growth 96h = inhibits malaria parasite growth, 96 h | P. falciparum luciferase reporter growth, 96 h | Potency, µM (highest dose often 28.7 µM), for inactives: top-dose activity change, negative = inhibition, actives largely listed as inhibitors | 6.9% of 320,000 active; further: potency means the concentration at half of the fitted maximal effect
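Two parasite generations (96 h, 37 C, 5% CO2) of compound exposure in infected erythrocytes (0.05% parasitemia, 2% hematocrit). Luciferase-reporter P. falciparum; decreased luminescence indicates inhibited growth, aimed at apicoplast-acting delayed death.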
MARV entry inh = inhibitors of Marburg virus binding or cell entry; Marburg virus pseudotyped entry inhibition, cell reporter; Potency, µM (series often up to 37.8 µM), inactives show at the highest dose activity change, negative = inhibition, actives largely listed as inhibitors; 1.8% of 300,000 active; AID 540276; calls by dose curve; tested in HEK293 cells; further: potency means the concentration at half of the fitted maximal effect
Pf growth 48h = P. falciparum growth inhibition at 48 hours (one generation) | P. falciparum luciferase growth in erythrocytes, 48 h | Potency, µM (top dose mostly 28.7 µM), without a hit: at the top dose activity change, negative = inhibition, actives largely listed as inhibitors | 5.9% of 310,000 active; further: potency means the concentration at half of the fitted maximal effect
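In quantitative HTS format, infected erythrocytes bearing luciferase-reporter parasites were treated for a single generation at 37 C. Luminescence after adding detection reagent served as the growth measure.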
HCV inh = HCV inhibition; Huh7.5.1 HCVcc-Cre infection, luciferase reporter, 44 h; Potency, µM (doses to about 41.8 µM), for inactives: at the highest dose activity change, negative = inhibition, actives largely listed as inhibitors; 3.4% of 340,000 active; AID 651820; further: potency means the concentration at half of the fitted maximal effect
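Cells seeded at 1,000/well and cultured 4 h, then compounds added followed by HCVcc-Cre virus (~0.5 moi). After 44 h further culture, luciferase substrate was added, plates held 15 min at room temperature, and luminescence read for 15 sec.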
* hit, by the source's call; ! = not confirmed by another sample; [ ] = another dose, or the depositor's remark. Unless noted, the call rests on the fitted dose curve; in most records, active means well fitted inhibition curve with a large enough effect; inconclusive means small, poorly fitted or top-dose-only effect, or another doubt; inactive means no such curve, though single readings can be large or run the other way. On the % scale 0 is the no-effect control and ±100 the full control effect.

How did CCN(CC)CCN1CNC(=S)NC1 do in these assays?
HCMV inh: -26

Results for Cc1ccc2cc(CN(Cc3ccc(F)cc3)Cc3nnnn3C3CCCC3)c(=O)[nH]c2c1 ?
HCMV inh: 25; LASV entry inh: -21%; Pf growth 96h: 51%; MARV entry inh: 15µM*!; Pf growth 48h: 3.7µM*; HCV inh: 14%

How did CC(C)CCn1c(SCc2ccc(Cl)cc2)nc2c1c(=O)[nH]c(=O)n2C do in these assays?
HCMV inh: 32; LASV entry inh: inconclusive; Pf growth 96h: 36%; MARV entry inh: -29%; Pf growth 48h: inconclusive; HCV inh: inconclusive

Results for Cn1c(/C=C/c2ccc(Cl)cc2)c([N+](=O)[O-])c(=O)n(C)c1=O ?
HCMV inh: -98*; Pf growth 96h: 3%; Pf growth 48h: inconclusive; HCV inh: inconclusive

Results for Cc1ccc(C)c(N(C(=O)CNC(=O)c2ccco2)C(C(=O)NCC2CCCO2)c2ccccc2)c1 (stereo not given) ?
HCMV inh: inconclusive; LASV entry inh: 3%; Pf growth 96h: -5%; MARV entry inh: -6%; Pf growth 48h: -24%; HCV inh: -1%

How did CC(C)CO/N=C1/C[C@@H](O)[C@@H](O)[C@@H]2[C@@H]3C(=O)N(C[C@@H]4CCCO4)C(=O)[C@H]3CC[C@H]12 do in these assays?
MARV entry inh: 10%[14.2 µM]

How did Cc1ccc(-n2c(Cc3ccccc3)nnc2SCc2nc(-c3cccs3)no2)cc1C do in these assays?
HCMV inh: -6; LASV entry inh: -29%[46.1 µM]; MARV entry inh: inconclusive

How did O=C(/C=C/c1cccs1)Nc1ccc(N2CCOCC2)c(S(=O)(=O)Nc2cc(Cl)ccc2Cl)c1 do in these assays?
HCMV inh: -11; LASV entry inh: -4%; Pf growth 96h: inconclusive; MARV entry inh: -29%; Pf growth 48h: -25%; HCV inh: inconclusive

Results for CC1=NN(c2ccc(C(=O)OC(C)C)cc2)C(=O)/C1=C\C=C\c1ccco1 ?
HCMV inh: 5; LASV entry inh: -5%; Pf growth 96h: inconclusive; MARV entry inh: -25%; Pf growth 48h: 2.9µM*; HCV inh: inconclusive

Results for O=C(Nc1nc(-c2ccccc2)cs1)C1c2ccccc2Oc2ccccc21 ?
HCMV inh: -3; LASV entry inh: 10%; Pf growth 96h: 10µM*; MARV entry inh: -15%; Pf growth 48h: 12µM*; HCV inh: 9%

Results for O=S(=O)(Oc1ccccc1N1CCCCC1)c1ccccc1 ?
HCMV inh: -61*; LASV entry inh: -3%[46.1 µM]; Pf growth 96h: -5%; MARV entry inh: inconclusive; Pf growth 48h: -4%; HCV inh: -12%

Results for CCSc1nc(-c2cccs2)nc2ccccc12 ?
HCMV inh: -1; LASV entry inh: 13%; Pf growth 96h: 42%; MARV entry inh: -8%[46.1 µM]; Pf growth 48h: -27%; HCV inh: 4µM*

What do the screens show for `COc1ccc(N2CCN(C(c3cccs3)c3nnnn3C3CCCC3)CC2)cc1` (stereo not given)?
HCMV inh: inconclusive; LASV entry inh: inconclusive; MARV entry inh: inconclusive; Pf growth 48h: inconclusive; HCV inh: -6%

Results for C=COCCCNc1ncnc2sc(-c3ccccc3)cc12 ?
HCMV inh: inconclusive; Pf growth 96h: inconclusive; Pf growth 48h: -5%; HCV inh: 8.9µM*

What do the screens show for `O=C1NC[C@@H](CCCCN2CCN(CCC3CCCCC3)C(=O)C2=O)N(Cc2ccccc2)C1=O`?
HCMV inh: 38

Results for COc1cccc(NC(=S)N/N=C2\CC(C)(C)Oc3ccc(O)cc32)c1 ?
HCMV inh: inconclusive; Pf growth 96h: inconclusive; Pf growth 48h: inconclusive; HCV inh: 9%

How did COC(=O)c1c(-c2cccs2)csc1NC(=O)COc1c(C)ccc(C)c1C do in these assays?
HCMV inh: -9; LASV entry inh: 3%[46.1 µM]; MARV entry inh: inconclusive

Results for O=[N+]([O-])c1ccc(/C=N/Nc2nc3ccccc3o2)cc1 ?
HCMV inh: 74; Pf growth 96h: 9.3µM*; Pf growth 48h: 129%; HCV inh: 11%

What do the screens show for `Cc1ccc(C(=O)Nn2c(C)nc3ccccc3c2=O)cc1C`?
HCMV inh: 15; Pf growth 96h: 13µM*; Pf growth 48h: 15%; HCV inh: -7%

How did Cc1cccc(CCNC(=O)C2CCCN(c3ncnc4c3nc3n4CCCCC3)C2)c1 (stereo not given) do in these assays?
HCMV inh: inconclusive; LASV entry inh: inconclusive; Pf growth 96h: 12µM*; MARV entry inh: inconclusive; Pf growth 48h: inconclusive; HCV inh: inconclusive

How did O=C1N/C(=N/N=C/c2ccccc2O)SC1Cc1ccc(F)cc1 (stereo not given) do in these assays?
HCMV inh: -66*; LASV entry inh: inconclusive; Pf growth 96h: inconclusive; MARV entry inh: inconclusive; Pf growth 48h: inconclusive; HCV inh: inconclusive

How did Cc1cc2c(c(C)c1Cl)C(c1ccc3c(c1)OCO3)CC(=O)O2 (stereo not given) do in these assays?
HCMV inh: 15; HCV inh: 2%

What do the screens show for `CCOc1ccc(CC(=O)Nc2c(C(=O)c3ccc(C)cc3)oc3ccccc23)cc1OCC`?
HCMV inh: -63*; LASV entry inh: 14%[46.1 µM]; MARV entry inh: inconclusive

What do the screens show for `FC(F)(F)c1cccc(/C=N/NC(=S)NC2CCCCC2)c1`?
HCMV inh: -95*; LASV entry inh: inconclusive; Pf growth 96h: inconclusive; MARV entry inh: inconclusive; Pf growth 48h: inconclusive; HCV inh: -4%

What do the screens show for `Cc1cccc2cc(CN(C(=O)c3cnccn3)C3CCCCC3)c(Cl)nc12`?
HCMV inh: -1; LASV entry inh: -16%; Pf growth 96h: inconclusive; MARV entry inh: inconclusive; Pf growth 48h: 4.1µM*; HCV inh: inconclusive

Results for CN(C)CCCNC(=S)NCC(c1ccc(Cl)cc1Cl)c1c[nH]c2ccccc12 (stereo not given) ?
HCMV inh: inconclusive; LASV entry inh: 10µM*; Pf growth 96h: 2.1µM*; MARV entry inh: inconclusive; Pf growth 48h: inconclusive; HCV inh: 11µM*

How did COc1cc(OC)cc(C(=O)NCC2CCN(C(=O)C(=O)c3cccs3)CC2)c1 do in these assays?
HCMV inh: 8

What do the screens show for `CCOC(=O)C1=C(CS(=O)(=O)c2ccc(F)cc2)NC(=O)NC1c1ccc(OCC)c(OC)c1` (stereo not given)?
HCMV inh: -16; LASV entry inh: 0%[46.1 µM]; MARV entry inh: 17%[46.1 µM]

How did COc1ccc(CCNC(=O)Cn2nc(C)n3c(cc4cc(F)ccc43)c2=O)cc1OC do in these assays?
HCMV inh: 23; MARV entry inh: -2%[46.1 µM]

What do the screens show for `O=C(CSc1nc2ccccc2[nH]1)Nc1c(F)c(F)c(F)c(F)c1F`?
HCMV inh: 24; Pf growth 96h: -21%; Pf growth 48h: 34%; HCV inh: 11%

How did O=C(c1cccc(Cl)c1)C1CCCN(Cc2cccc3cnccc23)C1 (stereo not given) do in these assays?
HCMV inh: -71*; LASV entry inh: -7%; Pf growth 96h: 1%; MARV entry inh: inconclusive; Pf growth 48h: inconclusive; HCV inh: inconclusive

Results for C=CCn1c(O)c(C(CC)=Nc2cccc(C(=O)O)c2)c(=O)[nH]c1=O ?
HCMV inh: -18; LASV entry inh: 24%[46.1 µM]; Pf growth 96h: 7%; MARV entry inh: 0%[46.1 µM]; Pf growth 48h: 39%; HCV inh: 26%
